Reference: PubChem BioAssay AID2289 (National Center for Advancing Translational Sciences (NCATS), 2010)
The whole screen tested about 340,000 compounds, of which about 3,300 (0.97%) were called active. Inconclusive results (about 9%) are left out. The call rests on the fitted dose curve; in most records, active means well fitted inhibition curve with a large enough effect; inconclusive means small, poorly fitted or top-dose-only effect, or effect the other way; inactive means flat fitted curve, though single readings scatter. The list shows a part of the results.

Assay: qHTS Assay for Modulators of miRNAs and/or Inhibitors of miR-21; further: nearly all actives have a fitted effect of over 55% in size
Conditions: HeLa miR-21-FLuc reporter, luciferase luminescence, 48 h; actives lower the signal
Method in brief: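 HeLa cells endogenously expressing miR-21, stably carrying CMV-driven firefly luciferase with a downstream miR-21 binding site, 2000 cells/well. Titrations up to approximately 40 uM, 48 hours; luciferase luminescence read.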
Potency means the concentration at half of the fitted maximal effect.

Potency, active:
C/C(=N/Nc1ccc(C(=O)O)cc1)c1ccc(O)c(O)c1O 18.5 µM
N#Cc1c(N2CCCC2)nsc1-c1ccccc1 16.5 µM
Cc1csc(NC(=S)NC(=O)c2ccccc2)n1 1.31 µM
O=C(/C=C/c1ccco1)Nc1ccc(N2CCCC2)cc1 1.65 µM
Cc1nn(-c2ccccc2)c(Cl)c1/C=N/NC(=O)c1ccco1 3.29 µM
CC(CC(=O)c1cccs1)CC(=O)c1cccs1 11.7 µM
O=C(/C=C\Nc1ccc(Br)cc1)c1cccnc1 1.31 µM
O=C(/C=C/c1ccccc1)NCCC1=CCCCC1 5.85 µM
COCCCNC(=O)c1ccc2nc(Cc3ccc(OC)cc3)oc2c1 9.27 µM
NC(=O)c1ccc(NC(=O)c2cnc3ccccc3n2)cc1 7.36 µM
Cc1cc(-c2nc3ncccc3o2)ccc1N 3.29 µM
CC(C)Sc1nc(N)nc(-c2cccs2)c1C#N 2.93 µM
Cc1ccc(Cn2nc(C)cc2C(=O)Nc2ccccc2Cl)cc1 7.36 µM
Cc1ccc2oc(-c3cccc(NC(=S)NC(=O)c4cccs4)c3)nc2c1 4.14 µM
O=C(CC1Sc2ccccc2NC1=O)c1ccc(Br)cc1 (configuration not stated) 8.26 µM
Cc1cccc2c1-c1sc(C(=O)Nc3ccccc3C(N)=O)cc1CO2 0.165 µM
COc1cccc(CNc2nc3nc(C)c(Cl)c(C)n3n2)c1 10.4 µM
O=C(COC(=O)c1cccs1)c1ccc2c(c1)OCCO2 3.69 µM
O=C(NC1CCCC1)c1cc(-c2ccc(Cl)cc2)on1 1.65 µM
CCN1CCN(c2ccc(NC(=O)c3ccccc3F)cc2Cl)CC1 2.93 µM
COc1ccc(OCC(=O)Nc2cc(-c3nc4ccccc4s3)ccc2C)cc1 4.65 µM
O=C(c1ccc(-c2cccc(Cl)c2Cl)o1)N1CCOCC1 4.65 µM
CCN1CCN(c2ccc(NC(=O)c3ccco3)cc2Cl)CC1 8.26 µM
O=C1C[C@H]2[C@H](CO)[C@@H](OC(=O)c3ccc(-c4ccccc4)cc3)C[C@H]2O1 7.36 µM
COc1ccc(N/C=C/C(=O)c2ccc(Cl)cc2)cc1 1.04 µM
N#Cc1c(N)nc2c(c1N)CC(COc1ccccc1)O2 (configuration not stated) 7.36 µM
N/C(=N\OC(=O)COc1ccc(Cl)cc1Br)c1ccncc1 1.65 µM
Cc1oc(C(C)(C)C)cc1C(=O)Nc1ccc(C(=O)O)cc1 8.26 µM
COc1ccc(CC(=O)Nc2cc3oc4ccccc4c3cc2OC)cc1 14.7 µM
COc1ccc2c(CC(=O)N3CCc4ccccc43)coc2c1 2.93 µM
O=C(NC1CCCC1)c1cc(-c2cccc(Cl)c2)on1 4.65 µM
Cc1ccc(O)c(-c2cc(C(=O)Nc3cccnc3)[nH]n2)c1 2.61 µM
COc1ccc(C(=O)C(OC(=O)c2ccccc2Cl)c2ccccc2)cc1 (configuration not stated) 14.7 µM
O=C(c1ccc(-c2ccc(Cl)cc2Cl)o1)N1CCOCC1 7.36 µM
c1ccc(CSc2nnc(-c3ccco3)o2)cc1 13.1 µM
N/C(=N\NC(=O)Nc1ccc(Cl)cc1)c1ccccn1 3.29 µM
Clc1ccc2c(c1)[C@H]1OCC[C@H]1[C@@H](c1ccco1)N2 5.85 µM
O=C(c1ccccc1)c1c(O)nc(-c2ccccc2)n(-c2ccccc2)c1=O 13.1 µM
O=C(COc1ccc(Br)cc1Br)NC(=O)NC1CCCC1 5.21 µM
O=C1c2ccccc2NC(c2ccccc2O)N1c1ccc(F)cc1 (configuration not stated) 2.93 µM
O=C(COc1ccc(Cl)cc1Cl)c1ccc[nH]1 10.4 µM
O=C(Nc1nnc(-c2ccccc2F)s1)C1CCCO1 (configuration not stated) 1.85 µM
COc1ccc(C(=O)N2CCc3ccccc32)cc1 18.5 µM
O=c1[nH]cnc2scc(-c3ccc(-c4ccccc4)cc3)c12 0.521 µM
CCOC(=O)c1c(C)oc2c1c(C(c1ccncc1)N1CCOCC1)c(O)c1ccccc12 (configuration not stated) 16.5 µM
O=C(NCCC1=CCCCC1)c1cnc2n(c1=O)CCS2 6.56 µM
Nc1ccc(O)c2c(=O)cc(-c3ccccc3Cl)oc12 3.29 µM
O=C(O)c1ccc(N/N=C/c2cccc(C(F)(F)F)c2)cc1 1.85 µM
CCC(=O)Nc1nnc(/C=C/c2ccc(OC)cc2)s1 11.7 µM
CC1CCc2c(C(=O)NCc3ccccn3)csc2C1 (configuration not stated) 11.7 µM
O=c1oc2ccccc2cc1-c1nc(-c2cccs2)no1 1.17 µM
CCS(=O)(=O)c1ccc2oc(Nc3ccccc3Br)nc2c1 2.07 µM
CSc1ccccc1OCc1cc(C(=O)N(C)Cc2ccncn2)no1 8.26 µM
Cc1cc(=O)[nH]c(N/N=C/c2cc(C)n(-c3ccccc3)c2C)n1 3.29 µM
N/C(=N\OC(=O)c1ccco1)c1ccccc1 5.21 µM
O=c1c2cc(-c3ccccc3)sc2nc2n1N=C(c1cccs1)CS2 0.414 µM
CCCCOC(=O)Nc1ccc(N2CCOCC2)cc1 7.36 µM
CN(C)c1ccc(-c2ccc3c(=O)c4ccccc4n(C)c3c2)cn1 4.65 µM
c1ccc(CSc2nnc3ccc(-c4cccs4)nn23)nc1 7.36 µM
Cc1nc2sc(-c3ccccc3)cc2c(=O)n1/N=C/N(C)C 3.29 µM
O=C(c1ccc(F)cc1)N1CCC(c2ccccc2)C1 (configuration not stated) 7.36 µM
O=C(c1ccccc1)c1cnc(-c2ccc(Cl)cc2)s1 0.464 µM
O=C(N/N=C/c1ccc(N2CCOCC2)cc1)c1cccs1 3.29 µM
Cc1nc(C#N)c(N/N=C/c2cccc(Cl)c2)o1 7.36 µM
O=C(c1cnsn1)N1CCC(CO)(Cc2cccc(F)c2)CC1 14.7 µM
CN(/N=C/c1ccc2c(c1)OCO2)c1ccccc1 6.56 µM
COc1ccc(-c2nn(-c3ccccc3)cc2N)cc1 3.69 µM
